In paper PMC9911399, “Two distinct binding modes provide the RNA-binding protein RbFox with extraordinary sequence specificity”:
Positions count from the first letter of the chain named. The full ranking holds about 16,000 sequences; the median of “ka relative to ugcaugu” is about 0.096, and the highest 2% start at about 0.35. The full list was thinned out, with the highest values kept by preference.

T1: RBFOX1 RRM RbFoxmut (Fox-RRM*) (Homo sapiens, UniProt Q9NWB1 109-208, R118D;E147R;N151S;E152T)
T1 sequence: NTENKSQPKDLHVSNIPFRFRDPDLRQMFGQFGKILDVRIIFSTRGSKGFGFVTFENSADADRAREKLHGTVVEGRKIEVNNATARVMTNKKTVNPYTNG

B1: AUUCUUA (DNA:RNA)
RNA: GGGAGACCGGAAUUCAGAUUGUCCAUUCUUAUUAAAUCCCGUCGUAGCCACCA
DNA 1: CAATCTGAATTCCGGTCTCCC
DNA 2: TGGTGGCTACGACGGGATT
B2: UGCCAUA (DNA:RNA)
RNA: B1 RNA with A25U, U26G, U27C, U29A
DNA 1: CAATCTGAATTCCGGTCTCCC
DNA 2: TGGTGGCTACGACGGGATT
B3: CCCUGCA (DNA:RNA)
RNA: B1 RNA with A25C, U26C, U27C, C28U, U29G, U30C
DNA 1: CAATCTGAATTCCGGTCTCCC
DNA 2: TGGTGGCTACGACGGGATT
B4: UGCAUUU (DNA:RNA)
RNA: B1 RNA with A25U, U26G, U27C, C28A, A31U
DNA 1: CAATCTGAATTCCGGTCTCCC
DNA 2: TGGTGGCTACGACGGGATT
B5: UGCAUAU (DNA:RNA)
RNA: B1 RNA with A25U, U26G, U27C, C28A, U30A, A31U
DNA 1: CAATCTGAATTCCGGTCTCCC
DNA 2: TGGTGGCTACGACGGGATT
B6: UGCCAUG (DNA:RNA)
RNA: B1 RNA with A25U, U26G, U27C, U29A, A31G
DNA 1: CAATCTGAATTCCGGTCTCCC
DNA 2: TGGTGGCTACGACGGGATT
B7: CUGCAUG (DNA:RNA)
RNA: B1 RNA with A25C, U27G, U29A, A31G
DNA 1: CAATCTGAATTCCGGTCTCCC
DNA 2: TGGTGGCTACGACGGGATT
B8: UGCCAUC (DNA:RNA)
RNA: B1 RNA with A25U, U26G, U27C, U29A, A31C
DNA 1: CAATCTGAATTCCGGTCTCCC
DNA 2: TGGTGGCTACGACGGGATT
B9: UGCAUGU (DNA:RNA)
RNA: B1 RNA with A25U, U26G, U27C, C28A, U30G, A31U
DNA 1: CAATCTGAATTCCGGTCTCCC
DNA 2: TGGTGGCTACGACGGGATT
B10: CUGCAUA (DNA:RNA)
RNA: B1 RNA with A25C, U27G, U29A
DNA 1: CAATCTGAATTCCGGTCTCCC
DNA 2: TGGTGGCTACGACGGGATT
B11: CGCGCUA (DNA:RNA)
RNA: B1 RNA with A25C, U26G, U27C, C28G, U29C
DNA 1: CAATCTGAATTCCGGTCTCCC
DNA 2: TGGTGGCTACGACGGGATT
B12: AUACCAG (DNA:RNA)
RNA: B1 RNA with U27A, U29C, U30A, A31G
DNA 1: CAATCTGAATTCCGGTCTCCC
DNA 2: TGGTGGCTACGACGGGATT
B13: CCAGGGG (DNA:RNA)
RNA: GGGAGACCGGAAUUCAGAUUGUCCCCAGGGGUUAAAUCCCGUCGUAGCCACCA
DNA 1: CAATCTGAATTCCGGTCTCCC
DNA 2: TGGTGGCTACGACGGGATT
B14: CUUGUUU (DNA:RNA)
RNA: B1 RNA with A25C, C28G, A31U
DNA 1: CAATCTGAATTCCGGTCTCCC
DNA 2: TGGTGGCTACGACGGGATT
B15: AUGUAUC (DNA:RNA)
RNA: B1 RNA with U27G, C28U, U29A, A31C
DNA 1: CAATCTGAATTCCGGTCTCCC
DNA 2: TGGTGGCTACGACGGGATT
B16: AUGUAGA (DNA:RNA)
RNA: B1 RNA with U27G, C28U, U29A, U30G
DNA 1: CAATCTGAATTCCGGTCTCCC
DNA 2: TGGTGGCTACGACGGGATT
B17: AUGUAAA (DNA:RNA)
RNA: B1 RNA with U27G, C28U, U29A, U30A
DNA 1: CAATCTGAATTCCGGTCTCCC
DNA 2: TGGTGGCTACGACGGGATT
B18: AUGUAUG (DNA:RNA)
RNA: B1 RNA with U27G, C28U, U29A, A31G
DNA 1: CAATCTGAATTCCGGTCTCCC
DNA 2: TGGTGGCTACGACGGGATT
B19: ACGUAUC (DNA:RNA)
RNA: B1 RNA with U26C, U27G, C28U, U29A, A31C
DNA 1: CAATCTGAATTCCGGTCTCCC
DNA 2: TGGTGGCTACGACGGGATT
B20: AUAUGUA (DNA:RNA)
RNA: B1 RNA with U27A, C28U, U29G
DNA 1: CAATCTGAATTCCGGTCTCCC
DNA 2: TGGTGGCTACGACGGGATT

Biological target: T1, RBFOX1 RRM RbFoxmut (Fox-RRM*)
Test: EMSA; HiTS-Eq, 1 nM pool, 10 min; buffer printed only for the single-RNA assays: 10 mM Tris pH 7.5, 150 mM NaCl, 3.4 mM EDTA, 0.001% NP-40, 30 C
Conditions: tags: His6 N-terminal (pET28a); label: 5' 32P
How it was run: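 These values rest on relative association constants, computed from read-count changes of each RNA species versus the control reaction and normalised to the cognate motif. Reads came from free RNA recovered by 8% native PAGE after purified RbFox RRM (wild type or mutant) at increasing concentrations was equilibrated for 10 min in 50 µL with 1 nM of a 5′-radiolabelled pool with 7 randomized nucleotides and DNA-annealed flanks.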

In order of falling binding signal:
1. B7  1.34 KA relative to UGCAUGU
2. B18  1.19 KA relative to UGCAUGU
3. B9  1 KA relative to UGCAUGU
4. B6  0.509 KA relative to UGCAUGU
5. B15  0.407 KA relative to UGCAUGU
6. B20  0.261 KA relative to UGCAUGU
7. B8  0.208 KA relative to UGCAUGU
8. B3  0.186 KA relative to UGCAUGU
9. B19  0.185 KA relative to UGCAUGU
10. B5  0.178 KA relative to UGCAUGU
11. B17  0.169 KA relative to UGCAUGU
12. B16  0.152 KA relative to UGCAUGU
13. B10  0.144 KA relative to UGCAUGU
14. B4  0.137 KA relative to UGCAUGU
15. B1  0.13 KA relative to UGCAUGU
16. B2  0.122 KA relative to UGCAUGU
17. B12  0.122 KA relative to UGCAUGU
18. B11  0.103 KA relative to UGCAUGU
19. B14  0.0932 KA relative to UGCAUGU
20. B13  0.0555 KA relative to UGCAUGU
